Experiment [1] addresses Aryl hydrocarbon receptor (Homo sapiens) (UniProt P35869). The experiment is described as follows: qHTS assay to identify small molecule that activate the aryl hydrocarbon receptor (AhR) signaling pathway (AID 743085).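 Note: HG2L7.5c1 human HepG2 liver cells with stably integrated DRE-driven firefly reporter; series mostly up to about 70 µM; nearly all actives have a fitted effect of over 15% in size.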 The procedure, abridged:
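Measured in HG2L7.5c1 cells: CellTiter-Fluor signal (30 min incubation, 37C) for viability, then luciferase luminescence (30 min, room temperature). Compound contact time was 24 h at 37C, following a 5 h pre-incubation.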
Background: In qHTS, concentration-response curves come from the screen itself.

Experiment [2] in a line: qHTS assay to identify small molecule that activate the aryl hydrocarbon receptor (AhR) signaling pathway - cell viability counter screen (AID 743086).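 For viability change, negative = cytotoxic: HepG2 liver cells carrying the AhR DRE luciferase reporter; series mostly up to about 70 µM.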 Note: nearly all actives have a fitted effect of over 45% in size. Note: potency is the fitted concentration of half-maximal effect. In short, it runs like this: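 HepG2-AhR-luc (HG2L7.5c1) cells, 4000/well, were preincubated 5 h at 37C, exposed to compound in qHTS format for 24 hr at 37C, then given CellTiter-Fluor for 30 min; viability was read as fluorescence in the reporter wells.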

For experiment [3], the target named is Peroxisome proliferator-activated receptor gamma (Homo sapiens) (UniProt P37231). The experiment can be described thus: qHTS assay to identify small molecule agonists of the peroxisome proliferator-activated receptor gamma (PPARg) signaling pathway (AID 743094; active = well fitted activation curve with a large enough effect in the signal ratio in the repeat runs, not every such curve was filed as active; the % refers to the signal ratio). In short, it runs like this: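 HEK293H PPARg-bla cells, 5 h settle at 37C/5% CO2; compound (DMSO) 17 h, 37C; B/G FRET substrate 1 h RT; fluorescence intensity read-out. qHTS format.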

The target is the same in experiment [4]. The experiment can be described thus: qHTS assay to identify small molecule antagonists of the peroxisome proliferator-activated receptor gamma (PPARg) signaling pathway (AID 743191; calls by dose curve; note: series mostly up to about 63 µM; nearly all actives have a fitted effect of over 30% in size). In short, it runs like this: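 GeneBLAzer PPARg UAS-bla HEK293H cells carrying a UAS-driven beta-lactamase reporter were plated at 3000 cells/well, preincubated 5 h at 37C, then given compound for 17 h at 37C; LiveBLAzer B/G FRET substrate was read after 1 h at room temperature.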

A short description of experiment [5]: qHTS assay to identify small molecule antagonists of the peroxisome proliferator-activated receptor gamma (PPARg) signaling pathway - cell viability counter screen (AID 743194). Note: nearly all actives have a fitted effect of over 55% in size. The procedure, abridged:
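PPARg-UAS-bla HEK293H cells were plated, rested 5 h at 37 C, then treated with compounds plus rosiglitazone (50 nM final) for 17 h at 37 C; viability was then read by CellTiter-Glo luminescence after 30 min at room temperature.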

Experiment [6] in a line: qHTS assay for small molecule agonists of the antioxidant response element (ARE) signaling pathway (AID 743202; active = well fitted activation curve with a large enough effect in the signal ratio in the repeat runs, not every such curve was filed as active; the % refers to the signal ratio). In short, it runs like this:
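Following a 16 h, 37 C exposure of reporter HepG2 cells (ARE-driven beta-lactamase, 2,000 cells/well) to compounds, FRET substrate was applied for 2 h at room temperature and fluorescence intensity recorded.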

Experiment [7] in a line: qHTS assay for small molecule agonists of the antioxidant response element (ARE) signaling pathway - cell viability counter screen (AID 743203; calls by dose curve; note: nearly all actives have a fitted effect of over 55% in size). In short, it runs like this:
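Luminescence read-out (CellTiter-Glo, 30 min at room temperature) measured cell viability in the same wells as the ARE beta-lactamase reporter. HepG2 ARE-bla cells were treated with compounds for 16 hrs at 37C/5% CO2.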

Experiment [8] in a line: qHTS assay for small molecule activators of the heat shock response signaling pathway - cell viability counter screen (AID 743209). Note: nearly all actives have a fitted effect of over 50% in size. In short, it runs like this:
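HSE-bla HeLa; 1500 cells/well; overnight 37 C, 5% CO2; compound 5 h 37 C; LiveBLAzer B/G substrate 2.5 h RT; CellTiter-Glo 30 min RT; luminescence.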

Experiment [9] is described as follows: qHTS assay for small molecule activators of the heat shock response signaling pathway (AID 743210; active = well fitted activation curve with a large enough effect in the signal ratio in the repeat runs, with a control signal flat, not every such curve was filed as active; the % refers to the signal ratio; note: series mostly up to about 63 µM). The procedure, abridged:
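Heat shock element–beta-lactamase HeLa reporter cells; qHTS with compounds for 5 h at 37 C; detection by FRET substrate fluorescence after 2.5 h at RT.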

The target of experiment [10] is Peroxisome proliferator-activated receptor delta (Homo sapiens) (UniProt Q03181). The experiment can be described thus: qHTS assay to identify small molecule agonists of the peroxisome proliferator-activated receptor delta (PPARd) signaling pathway (AID 743212; calls by dose curve). In short, it runs like this:
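Beta-lactamase reporter read by fluorescence (LiveBLAzer B/G FRET, 2 h, room temperature). Test agents, in DMSO, incubated at 37 C with PPARd-bla HEK293H cells.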

The nature of experiment [11]: qHTS assay to identify small molecule antagonists of the peroxisome proliferator-activated receptor delta (PPARd) signaling pathway - cell viability counter screen (AID 743213). Note: nearly all actives have a fitted effect of over 50% in size. The procedure, abridged:
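Same-well viability: cells pre-incubated 5 h, dosed with compound plus 300 nM L165041, kept 17 h at 37 C, FRET substrate 2 h RT, then CellTiter-Glo 30 min RT and luminescence.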

Experiment [12] concerns the target Peroxisome proliferator-activated receptor delta (Homo sapiens) (UniProt Q03181). The experiment can be described thus: qHTS assay to identify small molecule antagonists of the peroxisome proliferator-activated receptor delta (PPARd) signaling pathway (AID 743215; active = well fitted inhibition curve with a large enough effect in the signal ratio in the repeat runs, not every such curve was filed as active; the % refers to the signal ratio;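 note: cells stimulated with agonist L165041 at 300 nM final during compound exposure; series mostly up to about 62 µM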). The procedure, abridged: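 HEK293H GeneBLAzer PPARd UAS-bla reporter cells; cpd + L165041 300 nM final, 17 h 37 C; LiveBLAzer B/G FRET substrate 2 h RT; fluorescence intensity read-out. Antagonist mode.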

Experiment [13] in a line: qHTS assay to identify small molecule agonists of the farnesoid-X-receptor (FXR) signaling pathway - cell viability counter screen (AID 743218). Note: nearly all actives have a fitted effect of over 45% in size. In short, it runs like this: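 Luminescence from CellTiter-Glo, read after 30 min at RT, reports viability of GeneBLAzer FXR-UAS-bla HEK 293T cells treated 16 h with compounds in the wells used for the beta-lactamase reporter.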

The target of experiment [14] is Vitamin D3 receptor (Homo sapiens) (UniProt P11473). The experiment is described as follows: qHTS assay to identify small molecule agonists of the vitamin D receptor (VDR) signaling pathway (AID 743222; calls by dose curve). The procedure, abridged:
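Beta-lactamase reporter readout (LiveBLAzer B/G FRET, 2 h RT) in VDR-bla cells after 16 h compound treatment at 37C, 5% CO2; cells pre-incubated 4 h before pin transfer of DMSO solutions.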

Experiment [15] can be described thus: qHTS assay to identify small molecule agonists of the vitamin D receptor (VDR) signaling pathway - cell viability counter screen (AID 743224). Note: series mostly up to about 63 µM; nearly all actives have a fitted effect of over 50% in size. In short, it runs like this: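 Cytotoxicity counter screen: VDR-bla cells, 16 h compound exposure at 37C, 5% CO2; CellTiter-Glo luminescence, 30 min RT, same wells as bla read.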
Experiment [16] can be described thus: qHTS assay to identify small molecule agonists of the peroxisome proliferator-activated receptor delta (PPARd) signaling pathway - cell viability counter screen (AID 743211). Note: nearly all actives have a fitted effect of over 55% in size. The procedure, abridged: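 Following 5 h plating at 37 C and 5% CO2, PPARd UAS-bla HEK293H cells took up test compounds for 17 h. Viability was quantified by luminescence 30 min after CellTiter-Glo addition at room temperature.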

Experiment [17] in a line: qHTS assay to identify small molecule antagonists of the farnesoid-X-receptor (FXR) signaling pathway - cell viability counter screen (AID 743221; active = well fitted cell-killing curve with a large enough effect in the repeat runs, not every such curve was filed as active; note: nearly all actives have a fitted effect of over 50% in size). The procedure, abridged: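 Compound effects on cell number were measured as CellTiter-Glo luminescence in HEK 293T cells expressing FXR-UAS-bla, after 16 h at 37 C with 50 uM CDCA (final).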
In experiment [18] the target is Vitamin D3 receptor (Homo sapiens) (UniProt P11473). The experiment can be described thus: qHTS assay to identify small molecule antagonists of the vitamin D receptor (VDR) signaling pathway (AID 743223; active = well fitted inhibition curve with a large enough effect in the signal ratio in the repeat runs, not every such curve was filed as active; the % refers to the signal ratio). The procedure, abridged:
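Beta-lactamase activity in VDR-bla cells is measured by FRET substrate fluorescence (2 h, room temperature) after cells spend 16 h at 37C with test compound and 3 nM final 1alpha,25-dihydroxyvitamin D3.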

The target in experiment [19] is Bile acid receptor (Homo sapiens) (UniProt Q96RI1). The experiment can be described thus: qHTS assay to identify small molecule antagonists of the farnesoid-X-receptor (FXR) signaling pathway (AID 743217; active = well fitted inhibition curve with a large enough effect in the signal ratio in the repeat runs, not every such curve was filed as active; the % refers to the signal ratio). The procedure, abridged:
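Read-out: beta-lactamase FRET fluorescence (LiveBLAzer B/G substrate, 2 h, room temperature) in GeneBLAzer FXR-UAS-bla HEK 293T cells. Compounds were co-dosed with 50 uM chenodeoxycholic acid (final) and incubated 16 h at 37 °C.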

Experiment [20] has the same target. The experiment can be described thus: qHTS assay to identify small molecule agonists of the farnesoid-X-receptor (FXR) signaling pathway (AID 743220; active = well fitted activation curve with a large enough effect in the signal ratio in the repeat runs, not every such curve was filed as active; the % refers to the signal ratio). In short, it runs like this: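 FXR-UAS-bla HEK 293T cells carrying a UAS-driven beta-lactamase reporter were plated for 5 h at 37C/5% CO2, then exposed to DMSO-dissolved Tox21 10K compounds for 16 h at 37C. A LiveBLAzer B/G FRET substrate was loaded for 2 h at room temperature before fluorescence reading.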

Inconclusive results are not listed. A structure can be active in one record and inactive in another. Unmarked numbers belong to inactive results. Calls of active or inactive are those of the source. Unless noted, calls come from the whole dose curve; as a rule, active = well fitted curve in the direction sought with a large enough effect in the repeat runs; inconclusive = weak or mixed curves; inactive = no such curve, though single readings can be large; an effect the other way counts as inactive or inconclusive.
% is set by controls: 0 for no effect and ±100 for the full control effect.

Bile acid receptor (Homo sapiens), sequence (Q96RI1 whole entry, looked up): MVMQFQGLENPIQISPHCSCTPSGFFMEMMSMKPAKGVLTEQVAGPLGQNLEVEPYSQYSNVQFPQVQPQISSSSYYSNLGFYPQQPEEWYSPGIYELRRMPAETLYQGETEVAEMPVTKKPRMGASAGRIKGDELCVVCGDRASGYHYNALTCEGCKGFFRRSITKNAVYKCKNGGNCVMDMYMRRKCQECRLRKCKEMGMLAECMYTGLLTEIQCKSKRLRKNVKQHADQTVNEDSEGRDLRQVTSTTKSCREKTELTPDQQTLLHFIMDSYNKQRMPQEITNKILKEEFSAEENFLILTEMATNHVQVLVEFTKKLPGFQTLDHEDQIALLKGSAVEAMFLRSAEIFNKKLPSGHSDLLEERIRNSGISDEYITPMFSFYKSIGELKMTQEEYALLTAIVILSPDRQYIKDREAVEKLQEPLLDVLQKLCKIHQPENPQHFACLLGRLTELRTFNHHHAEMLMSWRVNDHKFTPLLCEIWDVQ
Aryl hydrocarbon receptor (Homo sapiens), sequence (P35869 whole entry, looked up): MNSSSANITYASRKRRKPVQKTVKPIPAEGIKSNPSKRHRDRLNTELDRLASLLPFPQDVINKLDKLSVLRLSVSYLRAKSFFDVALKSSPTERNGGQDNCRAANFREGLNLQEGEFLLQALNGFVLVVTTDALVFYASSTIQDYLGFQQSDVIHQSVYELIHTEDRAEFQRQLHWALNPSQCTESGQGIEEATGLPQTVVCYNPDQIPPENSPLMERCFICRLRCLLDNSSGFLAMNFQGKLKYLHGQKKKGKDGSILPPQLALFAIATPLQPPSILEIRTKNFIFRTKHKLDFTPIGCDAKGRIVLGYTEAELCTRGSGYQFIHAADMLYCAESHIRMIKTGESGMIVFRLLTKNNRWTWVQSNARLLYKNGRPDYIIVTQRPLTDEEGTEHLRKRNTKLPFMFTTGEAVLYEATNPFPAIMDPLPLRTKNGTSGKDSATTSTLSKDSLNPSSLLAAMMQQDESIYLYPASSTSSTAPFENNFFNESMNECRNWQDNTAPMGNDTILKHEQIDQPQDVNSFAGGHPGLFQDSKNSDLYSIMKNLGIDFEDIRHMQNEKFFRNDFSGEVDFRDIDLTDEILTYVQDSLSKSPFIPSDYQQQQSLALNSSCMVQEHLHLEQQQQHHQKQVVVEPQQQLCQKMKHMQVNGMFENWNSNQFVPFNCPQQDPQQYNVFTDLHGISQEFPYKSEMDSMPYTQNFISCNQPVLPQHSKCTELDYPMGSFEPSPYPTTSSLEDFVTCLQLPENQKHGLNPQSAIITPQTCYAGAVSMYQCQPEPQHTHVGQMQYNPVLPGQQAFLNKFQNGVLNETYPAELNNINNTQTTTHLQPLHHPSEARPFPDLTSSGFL
Vitamin D3 receptor (Homo sapiens), sequence (P11473 whole entry, looked up): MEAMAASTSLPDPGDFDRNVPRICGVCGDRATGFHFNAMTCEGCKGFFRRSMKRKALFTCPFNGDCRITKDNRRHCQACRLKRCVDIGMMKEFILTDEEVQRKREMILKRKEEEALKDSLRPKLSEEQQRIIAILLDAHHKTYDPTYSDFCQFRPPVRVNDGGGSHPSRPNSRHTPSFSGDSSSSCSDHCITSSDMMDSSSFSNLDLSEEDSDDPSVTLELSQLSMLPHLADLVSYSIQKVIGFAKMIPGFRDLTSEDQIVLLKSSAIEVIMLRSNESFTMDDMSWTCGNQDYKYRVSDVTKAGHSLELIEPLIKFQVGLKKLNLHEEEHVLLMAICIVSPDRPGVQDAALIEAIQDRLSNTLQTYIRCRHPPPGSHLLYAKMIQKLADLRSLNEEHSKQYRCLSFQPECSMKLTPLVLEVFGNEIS
Peroxisome proliferator-activated receptor delta (Homo sapiens), sequence (Q03181 whole entry, looked up): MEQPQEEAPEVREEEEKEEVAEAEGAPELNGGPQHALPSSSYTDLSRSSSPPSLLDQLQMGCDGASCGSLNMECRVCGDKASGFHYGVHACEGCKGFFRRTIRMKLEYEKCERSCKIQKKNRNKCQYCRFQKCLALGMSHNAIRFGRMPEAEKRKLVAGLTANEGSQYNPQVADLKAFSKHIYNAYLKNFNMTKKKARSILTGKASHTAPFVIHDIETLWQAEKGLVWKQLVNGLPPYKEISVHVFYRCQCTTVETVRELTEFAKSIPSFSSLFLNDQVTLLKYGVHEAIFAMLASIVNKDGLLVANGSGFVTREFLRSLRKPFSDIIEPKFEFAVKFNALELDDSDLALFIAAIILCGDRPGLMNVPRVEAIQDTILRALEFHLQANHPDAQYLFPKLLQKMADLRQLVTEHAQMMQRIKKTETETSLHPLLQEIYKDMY
Peroxisome proliferator-activated receptor gamma (Homo sapiens), sequence (P37231 whole entry, looked up): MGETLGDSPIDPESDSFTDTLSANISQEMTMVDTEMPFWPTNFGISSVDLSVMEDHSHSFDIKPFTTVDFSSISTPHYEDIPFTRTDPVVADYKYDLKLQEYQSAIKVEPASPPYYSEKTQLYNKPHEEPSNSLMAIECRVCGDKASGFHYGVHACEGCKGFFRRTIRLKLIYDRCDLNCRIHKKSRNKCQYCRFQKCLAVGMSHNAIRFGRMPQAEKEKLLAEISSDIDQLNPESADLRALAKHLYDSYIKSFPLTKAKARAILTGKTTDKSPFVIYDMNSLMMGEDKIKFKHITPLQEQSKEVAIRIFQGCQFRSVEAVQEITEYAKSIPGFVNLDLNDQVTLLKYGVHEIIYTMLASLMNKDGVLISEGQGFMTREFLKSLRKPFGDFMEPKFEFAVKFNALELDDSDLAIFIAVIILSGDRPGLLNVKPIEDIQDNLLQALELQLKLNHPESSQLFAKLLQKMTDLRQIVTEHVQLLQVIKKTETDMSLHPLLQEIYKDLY

For `O=C(CCCCC(=O)Nc1c(I)cc(I)c(C(=O)O)c1I)Nc1c(I)cc(I)c(C(=O)O)c1I`, the Potency entry in experiment [1], in [2], in experiment [3], in experiment [6] and in [8] was “inactive” throughout. In addition, the result in experiment [4], in [5], in [7], in experiment [9], in experiment [10] and in experiment [11] was inactive. The compound was classed as inactive in [12], in experiment [13], in experiment [14] and in experiment [15].
On to `CCCC(CC)c1ccccc1` (centres undefined), for which the Potency result in experiment [1], in experiment [2], in experiment [3], in experiment [6] and in experiment [8] was “inactive” each time. Besides, the compound was called inactive in [4], in experiment [5], in experiment [7], in experiment [9], in experiment [16] and in experiment [13]. For the same compound, the result in [17], in experiment [14] and in [18] was inactive.
As to `COC(C)(OC)OC`, the Potency entry in experiment [1], in experiment [2], in experiment [3], in [6] and in [8] was “inactive” in each case. Also, the compound was classed as inactive in [4], in experiment [5], in [7], in experiment [9], in experiment [16] and in experiment [10]. Besides, the outcome in experiment [11], in [13], in [17], in experiment [14] and in experiment [18] was inactive.
Consider `O=S(=O)(O)c1ccc2c(N=Nc3ccc(S(=O)(=O)O)c4ccccc34)c(O)c(S(=O)(=O)O)cc2c1`, for which the Potency result in experiment [1] and in experiment [3] was “inactive” each time. In addition, the Potency in experiment [2] was 13.3 µM (active). The viability change, negative = cytotoxic in experiment [2] was -5.27% [at 8.47 µM]; in experiment [7], -0.964% [at 8.36 µM]; in experiment [13], 1.45% [at 5.95 µM]. In addition, the ratio activity, negative = inhibition in [4] is -16.6% [at 5.95 µM]. In addition, the activity change, negative = cytotoxicity in [5] was -3.57% [at 5.95 µM]; in experiment [8] it was 0.481% [at 5.95 µM]; in experiment [17] it was -3.15% [at 5.95 µM]; in experiment [15], -0.166% [at 5.95 µM]. Also, the activation in [6] is 7.21% [at 8.36 µM]; in experiment [9], -0.859% [at 5.95 µM]; in experiment [10], 0.0676% [at 5.95 µM]; in [20] it was -0.449% [at 5.95 µM]; in experiment [14], -5.96% [at 6.01 µM]. Further, the activity change, negative = inhibition was -1.36% [at 5.95 µM] in [19] and 8.98% [at 6.95 µM] in [18].
Take `CCCCCCCCCCCCCCCCCC#N`: the Potency result in experiment [1], in [2], in [3], in experiment [6] and in [8] was “inactive” each time. In addition, the compound was called inactive in experiment [4], in experiment [5], in [7], in experiment [9], in [16] and in experiment [10]. For the same compound, the outcome in experiment [11], in [13] and in experiment [17] was inactive.
As for `CCCCSCCCC`, the Potency entry in experiment [1], in [2], in experiment [3], in experiment [6] and in [8] was “inactive” in each case. In addition, the result in [4], in experiment [5], in experiment [7], in experiment [9], in experiment [16] and in experiment [10] was inactive. Also, the result in experiment [11], in [12], in [13], in experiment [17] and in experiment [15] was inactive.
Consider `CC(S)C(C)S` (centres undefined), for which the Potency entry in experiment [1], in [2], in experiment [3], in experiment [6] and in experiment [8] was “inactive” each time. The outcome in [4], in [5], in [7], in experiment [16], in experiment [10] and in experiment [19] was inactive. In addition, the compound was classed as inactive in experiment [13], in [20], in experiment [17], in experiment [14] and in experiment [15].
With `CC(C)Cn1cnc2c1c(=O)n(C)c(=O)n2C`, the Potency result in experiment [1], in [2], in experiment [3], in [6] and in experiment [8] was “inactive” in each case. The outcome in experiment [4], in [5], in experiment [7], in experiment [9], in experiment [16] and in [10] was inactive. Moreover, the compound was called inactive in experiment [11], in [12], in experiment [19], in experiment [13], in experiment [20] and in experiment [14]. For the same compound, the outcome in [18] and in experiment [15] was inactive.
`CCCCCCC1(C)CCC(=O)O1` (centres undefined): the Potency result in experiment [1], in [2], in experiment [3], in experiment [6] and in experiment [8] was “inactive” in each case. The result in [4], in experiment [5], in experiment [7], in experiment [9], in [16] and in experiment [10] was inactive. In addition, the outcome in [13], in [17], in experiment [14], in experiment [18] and in experiment [15] was inactive.
